Measurements as given in PubChem BioAssay.
Active and inactive are the calls of the source. Unless noted, how the calls were made is not given here.

Columns and labels:
[1] = anti-His antibody binders, primary screen, artefact control for SMM control protein annotation, biochemical, small-molecule microarray, 635 nm fluorescence (AID 1128); conditions: anti-His Alexa647 antibody binding, higher = more signal;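 further: score merges feature fluorescence with signal-to-noise for each printed compound spot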
[2] = test system: Human papillomavirus type 1a E7 protein (residues 1-88); test: HPV1a E7 small-molecule binders, primary screen, biochemical, small-molecule microarray, residues 1-88, 635 nm (AID 1129); conditions: small-molecule microarray binding, fluorescence 635 nm; higher = more signal
[3] = molecular target: Focal adhesion kinase 1 (Homo sapiens) (UniProt Q05397); test: small-molecule microarray binders of FAK, primary screen, biochemical, 635/667 nm fluorescence, BSA, DTT (AID 1130); conditions: PTK2 binding, 635 nm fluorescence, higher = more signal;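 further: composite of spot emission at 667 nm and signal to noise over triplicate slides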
[4] = test system: Fibrinogen (Alexa647-labelled); test: fibrinogen binders on compound microarrays, profiling panel, artefact control for SMM control-protein annotation, biochemical, small-molecule microarray, 635/667 nm fluorescence (AID 1131); conditions: fibrinogen-A647 binding fluorescence, higher = more signal;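 further: z-score merges 667 nm fluorescence with per-spot signal-to-noise over triplicate slides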
[5] = molecular target: Follistatin (Homo sapiens) (UniProt P19883); test: follistatin binders on small-molecule microarrays, primary screen, biochemical, small-molecule microarray, 635/667 nm fluorescence (AID 1132); conditions: FST binding, 635 nm fluorescence, higher = more signal
[6] = molecular target: Fibroblast growth factor 2 (Homo sapiens) (UniProt P09038); test: FGF2 binders on small-molecule microarrays, primary screen, biochemical, small-molecule microarray, 635/667 nm fluorescence (AID 1133); conditions: small-molecule microarray binding, FGF2, fluorescence 635/667; higher = more signal
[7] = mitochondrial membrane potential change in A549 cells, profiling panel, cell-based, JC-1 fluorescence, basal, 24 h, 100 nL (AID 1138); conditions: higher = more signal;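 further: A549 lung adenocarcinoma cells under basal conditions with no added stimulus; test concentration not given here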
Lefty1 = Lefty1 binders on small-molecule microarrays, primary screen, biochemical, small-molecule microarray, 635/667 nm fluorescence (AID 1139); conditions: small-molecule microarray binding, fluorescence 635/667; higher = more signal
[8] = test system: wheat germ agglutinin (Triticum aestivum), Alexa647-labelled; test: wheat germ agglutinin binders on compound microarrays, profiling panel, artefact control for SMM control-protein annotation, biochemical, small-molecule microarray, 635/667 nm fluorescence (AID 1140); conditions: WGA-A647 binding, 635 nm fluorescence, higher = more signal;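 further: score merges 667 nm feature emission with signal to noise over triplicate slides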
[9] = molecular target: Luciferin 4-monooxygenase (Photinus pyralis) (UniProt P08659); test: firefly luciferase enzyme inhibitors, primary screen, biochemical, luminescence, purified enzyme, 2006 set (AID 1141); conditions: SteadyGlo luminescence, 30 min, higher = more signal, called active from +8 up or from −8 down;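 further: cell-free assay with purified firefly luciferase at 100 ng per well in PBS; test concentration not given here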
[10] = test system: Wnt5a (protein binding on small-molecule microarray); test: Wnt5a binders on small-molecule microarray, primary screen, biophysical, 635/667 nm fluorescence (AID 1142); conditions: 635 nm fluorescence, higher = more signal;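 further: fluorescence read at 667 nm with signal to noise per printed feature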
[11] = cell viability in Huh7 cells, primary screen, cytotoxicity control for HCV replication inhibitor project, CellTiter-Glo luminescence, basal, 48 h (AID 1143); conditions: Huh7 HCV replicon, higher = more signal, called active from +8 up or from −8 down;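 further: Huh7 hepatoma cells carrying a hepatitis C replication reporter with no stimulus; test concentration not given here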
[12] = P. aeruginosa biofilm formation inhibitors, primary screen, PAO1 strain, BacTiter-Glo luminescence, LB-PBS (AID 1144); conditions: 12 h, higher = more signal
[13] = CREB reporter modulators without forskolin, primary screen, cell-based, PC12, CRE-LacZ reporter, unstimulated (AID 1145); conditions: no forskolin, luminescence, 4.5 h, higher = more signal, called active from +8 up or from −8 down
[14] = CREB reporter modulators under forskolin, primary screen, cell-based, PC12, CRE-LacZ reporter, forskolin-stimulated (AID 1146); conditions: luminescence, 4.5 h, higher = more signal, called active from +8 up or from −8 down;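 further: PC12 cells with 6xCRE LacZ reporter stimulated by forskolin 10 µM; beta-galactosidase reporter signal reflecting CREB driven transcription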
[15] = molecular target: Streptavidin (Streptomyces avidinii) (UniProt P22629); test: streptavidin binders on small-molecule microarray, primary screen, artefact control for SMM compound annotation, biophysical, 635/667 nm fluorescence (AID 1147); conditions: streptavidin binding, higher = more signal;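 further: signal reflects streptavidin binding to arrayed compounds as a control protein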
[16] = small-molecule binders of probe aInhba, primary screen, biochemical, small-molecule microarray, 635/667 nm fluorescence (AID 1148); conditions: higher = more signal;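 further: score merges 667nm spot fluorescence with signal-to-noise for antibody binding to printed compounds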
Torsin-1A (Homo sapiens) [17] = molecular target: Torsin-1A (Homo sapiens) (UniProt O14656); test: torsin A binders from cell lysate, primary screen, small-molecule microarray, wild-type, 635/667 nm (AID 1149); conditions: COS7 hTOR1A-WT lysate, 635 nm fluorescence, higher = more signal
Torsin-1A (Homo sapiens) [18] = molecular target: Torsin-1A (Homo sapiens) (UniProt O14656); test: small-molecule binders of mutant TOR1A in lysate, primary screen, cell lysate, small-molecule microarray, COS7 lysate, 635/667 nm fluorescence (AID 1150); conditions: COS7 hTOR1A mutant lysate, 635 nm fluorescence, higher = more signal;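 further: score pools 667 nm emission and signal to noise measuring lysate protein binding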
[19] = test system: Sonic hedgehog protein (Shh); test: small-molecule binders of Shh protein, primary screen, biochemical, small-molecule microarray, 635/667 nm fluorescence (AID 1151); conditions: small-molecule microarray binding, 635 nm fluorescence; higher = more signal;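 further: Shh protein binding to compounds spotted on small-molecule microarray slides; score combines spot fluorescence intensity with signal-to-noise across triplicate slides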

Fibroblast growth factor 2 (Homo sapiens), sequence (P09038 whole entry, looked up): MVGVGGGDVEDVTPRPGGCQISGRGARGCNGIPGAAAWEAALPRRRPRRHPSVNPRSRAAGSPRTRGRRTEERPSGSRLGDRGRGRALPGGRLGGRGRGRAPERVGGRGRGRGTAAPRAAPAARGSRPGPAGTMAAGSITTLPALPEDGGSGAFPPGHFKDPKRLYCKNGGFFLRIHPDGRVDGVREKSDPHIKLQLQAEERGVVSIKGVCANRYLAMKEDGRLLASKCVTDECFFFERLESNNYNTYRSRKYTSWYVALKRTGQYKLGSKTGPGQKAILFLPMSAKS
Streptavidin (Streptomyces avidinii), sequence (P22629 whole entry, looked up): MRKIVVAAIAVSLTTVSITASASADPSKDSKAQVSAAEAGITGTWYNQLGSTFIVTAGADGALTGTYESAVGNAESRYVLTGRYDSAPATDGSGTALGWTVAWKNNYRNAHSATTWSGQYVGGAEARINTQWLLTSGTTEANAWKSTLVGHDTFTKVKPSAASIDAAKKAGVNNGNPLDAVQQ
Follistatin (Homo sapiens), sequence (P19883 whole entry, looked up): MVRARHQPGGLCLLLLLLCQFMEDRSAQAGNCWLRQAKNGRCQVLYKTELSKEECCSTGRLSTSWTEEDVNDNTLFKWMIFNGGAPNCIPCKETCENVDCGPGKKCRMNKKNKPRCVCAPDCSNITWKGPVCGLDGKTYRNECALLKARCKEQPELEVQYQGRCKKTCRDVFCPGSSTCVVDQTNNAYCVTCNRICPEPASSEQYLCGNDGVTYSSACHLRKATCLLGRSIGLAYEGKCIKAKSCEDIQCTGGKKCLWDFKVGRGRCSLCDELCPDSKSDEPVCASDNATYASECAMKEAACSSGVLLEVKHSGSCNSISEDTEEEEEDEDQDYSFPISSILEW
Torsin-1A (Homo sapiens), sequence (O14656 whole entry, looked up): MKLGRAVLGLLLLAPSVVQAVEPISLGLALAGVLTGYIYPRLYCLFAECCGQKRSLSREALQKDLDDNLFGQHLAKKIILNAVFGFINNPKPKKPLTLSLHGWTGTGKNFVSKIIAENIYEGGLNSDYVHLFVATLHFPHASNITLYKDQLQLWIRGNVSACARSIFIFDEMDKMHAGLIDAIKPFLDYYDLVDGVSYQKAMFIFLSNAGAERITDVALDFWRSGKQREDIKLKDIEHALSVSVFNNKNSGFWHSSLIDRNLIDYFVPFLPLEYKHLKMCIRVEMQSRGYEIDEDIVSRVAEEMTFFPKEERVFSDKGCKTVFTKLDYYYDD
Focal adhesion kinase 1 (Homo sapiens), sequence (Q05397 whole entry, looked up): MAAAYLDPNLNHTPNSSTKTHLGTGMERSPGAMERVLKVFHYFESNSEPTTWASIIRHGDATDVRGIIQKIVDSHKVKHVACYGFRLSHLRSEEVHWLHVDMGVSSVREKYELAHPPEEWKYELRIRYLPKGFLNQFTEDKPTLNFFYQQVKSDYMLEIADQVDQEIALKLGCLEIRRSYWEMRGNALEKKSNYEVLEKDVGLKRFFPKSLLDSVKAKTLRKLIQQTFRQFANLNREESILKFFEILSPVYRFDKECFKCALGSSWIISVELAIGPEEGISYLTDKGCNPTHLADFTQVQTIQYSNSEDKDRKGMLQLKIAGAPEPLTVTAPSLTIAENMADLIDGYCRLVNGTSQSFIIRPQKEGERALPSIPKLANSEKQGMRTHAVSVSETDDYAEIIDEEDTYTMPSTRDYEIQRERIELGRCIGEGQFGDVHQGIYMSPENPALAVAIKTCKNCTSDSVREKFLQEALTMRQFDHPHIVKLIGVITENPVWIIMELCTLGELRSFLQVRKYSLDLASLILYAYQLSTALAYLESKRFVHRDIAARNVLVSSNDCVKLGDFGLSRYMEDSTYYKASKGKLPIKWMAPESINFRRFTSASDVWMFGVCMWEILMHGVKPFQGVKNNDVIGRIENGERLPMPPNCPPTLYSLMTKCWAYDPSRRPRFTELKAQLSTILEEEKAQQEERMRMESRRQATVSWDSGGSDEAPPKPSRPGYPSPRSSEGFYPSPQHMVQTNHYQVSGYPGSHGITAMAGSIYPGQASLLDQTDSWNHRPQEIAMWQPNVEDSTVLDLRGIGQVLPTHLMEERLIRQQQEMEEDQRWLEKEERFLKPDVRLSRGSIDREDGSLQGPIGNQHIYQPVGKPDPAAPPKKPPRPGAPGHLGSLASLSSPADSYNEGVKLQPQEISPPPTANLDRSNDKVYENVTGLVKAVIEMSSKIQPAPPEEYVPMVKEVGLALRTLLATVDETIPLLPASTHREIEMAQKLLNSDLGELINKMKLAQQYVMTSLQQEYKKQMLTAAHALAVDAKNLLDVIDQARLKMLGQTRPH
Luciferin 4-monooxygenase (Photinus pyralis), sequence (P08659 whole entry, looked up): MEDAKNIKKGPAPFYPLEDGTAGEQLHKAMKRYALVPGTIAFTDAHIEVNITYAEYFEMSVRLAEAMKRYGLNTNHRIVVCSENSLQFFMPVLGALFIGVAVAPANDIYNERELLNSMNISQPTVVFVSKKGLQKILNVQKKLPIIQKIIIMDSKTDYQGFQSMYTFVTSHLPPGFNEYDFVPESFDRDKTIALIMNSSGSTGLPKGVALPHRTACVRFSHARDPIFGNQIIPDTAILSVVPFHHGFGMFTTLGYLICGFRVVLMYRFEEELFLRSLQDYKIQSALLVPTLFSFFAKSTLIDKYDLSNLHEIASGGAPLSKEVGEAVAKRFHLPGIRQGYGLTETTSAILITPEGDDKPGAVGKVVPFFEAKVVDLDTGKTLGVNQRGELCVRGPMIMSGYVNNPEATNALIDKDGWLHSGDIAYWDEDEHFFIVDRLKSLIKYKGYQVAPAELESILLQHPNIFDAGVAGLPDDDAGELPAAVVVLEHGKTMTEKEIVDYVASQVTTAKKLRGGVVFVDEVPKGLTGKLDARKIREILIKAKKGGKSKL

| SMILES | composite z-score [1] | composite z-score [2] | composite z-score [3] | composite z-score [4] | composite z-score [5] | composite z-score [6] | z-score [7] | composite z-score (Lefty1) | composite z-score [8] | z-score [9] | composite z-score [10] | z-score [11] | z-score [12] | z-score [13] | z-score [14] | composite z-score [15] | composite z-score [16] | composite z-score (Torsin-1A (Homo sapiens) [17]) | composite z-score (Torsin-1A (Homo sapiens) [18]) | composite z-score [19] |
| --- | --- | --- | --- | --- | --- | --- | --- | --- | --- | --- | --- | --- | --- | --- | --- | --- | --- | --- | --- | --- |
| O=P(NCC1(CC2(c3ccccc3)CO2)CC1)(c1ccccc1)c1ccccc1 (stereo not given) | 0.618 | 0.376 | 0.338 | -1.05 | -1.23 | -1.36 | 1.11 | -2.28 | -0.0073 | 1.33 (inactive) | -0.402 | -0.814 (inactive) | 0.318 (inactive) | 0.197 (inactive) | 1.13 (inactive) | -0.767 | -0.0448 | -0.87 | -0.754 | -1.41 |
| COC(=O)[C@@]1(Cc2ccc(F)cc2)[C@H]2c3cc(C(=O)N(C)C)n(CCc4c[nH]c5ccc(OC)cc45)c3C[C@H]2CN1C(=O)c1ccccc1 | -0.0359 | 1.25 | 0.827 | 1.04 | -0.49 | -1.09 | -1.79 | -1.41 | 1.37 | 0.158 (inactive) | 0.325 | -3.84 (inactive) | 1.41 (inactive) | 1.54 (inactive) | 0.883 (inactive) | 1.18 | 0.351 | 1.03 | 1.31 | -1.11 |
| CCN(CC)c1ccc(N2CC=CC34O[C@@H]5/C=C\CCC(C)OC(=O)C5[C@H]3C(=O)N(CCCCCCO)[C@@H]4C2=O)cc1 (stereo not given in full) | 0.0517 | -0.089 | -0.182 | -1.59 | -0.371 | -0.361 | 0.905 | -0.652 | 0.524 | -1.59 (inactive) | -0.449 | -0.406 (inactive) | 0.398 (inactive) | 0.886 (inactive) | 0.57 (inactive) | -0.629 | -0.359 | 0.84 | 0.0844 | -0.166 |
| CC(C)NC(=O)[C@@H]1c2ccccc2C(=O)N(C2CCCCC2)[C@H]1c1ccc(CO)cc1 | 2.71 | 1.15 | 0.517 | 0.137 | 0.449 | 0.525 | 0.483 | -0.161 | 0.577 | 0.202 (inactive) | 0.242 | -1.17 (inactive) | 0.0353 (inactive) | -0.529 (inactive) | -0.579 (inactive) | -0.148 | 0.152 | 0.13 | -0.28 | 0.0045 |
| COC(=O)[C@@]1(Cc2ccc(OC)cc2)[C@H]2c3cc(C(=O)N4CCCC4)n(CCc4ccccn4)c3C[C@H]2CN1C(=O)c1ccccc1 | 0.0421 | 0.201 | 0.579 | 0.821 | -0.29 | -0.676 | -1.29 | -0.91 | 0.0844 | 2.15 (inactive) | -0.249 | -0.784 (inactive) | -0.304 (inactive) | 0.201 (inactive) | 0.404 (inactive) | 0.698 | -0.0332 | -0.166 | 1.1 | 0.429 |
| NC(=O)NCC#Cc1ccc2c(c1)[C@]1(C(=O)N2)[C@H](C(=O)NC[C@H](O)c2ccccc2)[C@H]2C(=O)O[C@H](c3ccccc3)[C@H](c3ccccc3)N2[C@@H]1c1ccccc1OCCO | 0.441 | 1.18 | 0.32 | 0.946 | 1.05 | 0.54 | -1.17 | 0.28 | 0.25 | 0.649 (inactive) | -0.0335 | -4.25 (inactive) | -1.09 (inactive) | -0.0246 (inactive) | -0.304 (inactive) | -0.0692 | 0.0471 | -1.05 | 0.92 | 1.82 |
| O[C@@H](Cc1ccccc1)[C@@H](/C=C/c1ccccc1)NCc1ccccc1Br | -0.538 | -0.85 | -0.716 | -0.354 | -1.19 | -1.14 | 0.772 | -1.64 | 0.217 | 0.284 (inactive) | -1.01 | -0.626 (inactive) | -0.662 (inactive) | 2.67 (inactive) | -2.09 (inactive) | -0.736 | -0.205 | -2.13 | -1.9 | -1.08 |
| CC(C)NC(=O)[C@@]1(c2ccc([N+](=O)[O-])cc2)CC(=O)N(C(C)C)[C@@H]1c1ccc(CO)cc1 | 0.0052 | -0.0933 | -1.05 | -0.961 | -0.849 | -1.23 | 1.3 | -0.554 | 0.516 | -0.979 (inactive) | -0.666 | -3.49 (inactive) | -0.707 (inactive) | 0.522 (inactive) | -0.205 (inactive) | -1.26 | -0.203 | 0.592 | 1.28 | -0.502 |
| CC(C)C(O)C1C=CC2C(=O)N(C)C(=O)C2N1N1CCCCC1 (stereo not given) | -0.0134 | 1.11 | 0.776 | 0.447 | 0.336 | 0.329 | -0.115 | -0.146 | 0.763 | -0.686 (inactive) | -0.0226 | 0.788 (inactive) | -0.775 (inactive) | -0.133 (inactive) | 0.0399 (inactive) | 0.482 | -0.0704 | -0.0881 | 1.29 | 0.192 |
| CCCCC(=C=CC[C@H](O)c1ccccc1OCCO)C[C@H](O)c1cc(Cl)cc(Cl)c1O | 1.02 | 0.955 | 0.305 | 0.517 | 0.698 | 0.28 | -0.343 | 0.249 | 0.0162 | -1.27 (inactive) | 0.121 | -0.433 (inactive) | -0.0417 (inactive) | 7.91 (inactive) | 1.57 (inactive) | -0.18 | -0.0471 | 0.873 | 0.234 | 0.66 |
